INS-1E GSIS act: primary screen for activators of insulin secretion dependent on glucose, INS-1E cells, GLuc reporter luminescence; activation, % at 16.6 µM; INS-1E GLuc reporter insulin secretion, 2-3 h; hit rate 0.61% among 370,000;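 active = lowest replicate activation of at least 40%, so every replicate reaches that level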;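 note: 0% = median of neutral control wells and 100% = median of IBMX positive control wells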
PGC1a acetyl inh: lowers PGC1a acetylation signal in U2OS cells; AlphaScreen anti-acetyl-lysine; with virally co-expressed GCN5 acetyltransferase; inhibition, % at 15.6 µM; hit rate 0.17% among 350,000;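 active = every replicate shows inhibition of at least 40%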;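 note: 0% = neutral control wells and 100% = positive control wells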
NSD2 inh: blocks human histone methyltransferase NSD2; NSD2 peptide methylation, AlphaScreen, 120 min; inhibition, % at 12.5 µM; hit rate 0.54% among 310,000; AID 743445; in the data active = inhibition above about 50%
Env fusion inh: HIV envelope-mediated fusion inhibition | HeLa-JRFL Env/CEM21 cell fusion, luciferase | inhibition, % at 12.3 µM | hit rate 1.1% among 360,000 | AID 651610;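 active = mean replicate inhibition score of at least 50 and every replicate individually at or above 50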;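 note: 0% = plate neutral controls and 100% = maraviroc near 300 nM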
AF4-AF9 inh: inhibitors of human MLL-AF4/AF9 interaction; P42568; hit rate 0.47% among 350,000; inhibition, % at 10 µM; AID 651704; AlphaScreen, biotin-AF4 peptide binding to FLAG-AF9;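 active = every replicate reaching a set inhibition limit, whatever the replicate mean, cut at about 25% in these data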;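 note: 0% = plate neutral control median and 100% = total signal loss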
Numbers without * were called inactive; x = no result shown; [ ] = another dose, or the depositor's remark. A selection: hits, their analogues and other compounds. The true share with any hit is near 2.1%.

SMILES	INS-1E GSIS act	PGC1a acetyl inh	NSD2 inh	Env fusion inh	AF4-AF9 inh
CCN(CC)S(=O)(=O)c1cc([N+](=O)[O-])ccc1NNC(=O)Nc1ccc(Cl)c(Cl)c1	x	x	-4	97*	x
CCCCN1C(=O)C(O)(c2ccccc2)c2cc(Br)ccc21 (stereo not given)	-34	-41	-3	85*	1
CCOC(=O)C1CCN(C2=C(NS(=O)(=O)c3ccc(Br)cc3)C(=O)c3ccccc3C2=O)CC1	5	x	x	-14	39*
C/C(=N/NS(=O)(=O)c1ccc(CC(C)C)cc1)c1ccncc1	-23	0	2	65*	-1
O=C1c2ccccc2NC(c2ccccn2)N1c1ccc(Cl)cc1 (stereo not given)	62*	3	3	x	x
N#C/C(=C\c1ccccc1[N+](=O)[O-])c1nc(C2CC2)cs1	-10	5	8	-65	x
COc1ccccc1CNC(=O)C(NC(=O)c1ccccc1)C(C)C (stereo not given)	10	-3	-3	7	1
Cc1ncccc1C(=O)N1CCCC(C(=O)c2ccc3c4c(cccc24)CC3)C1 (stereo not given)	-8	x	4	90*	3
C=C[C@@H]1c2ccccc2N(S(=O)(=O)c2ccc(C)cc2)[C@H](c2ccc(C(F)(F)F)cc2)C1(C#N)C#N	5	x	x	56*	1
COc1ccc(-c2sc(NC(=O)c3ccc(C)cc3)nc2-c2ccc([N+](=O)[O-])cc2)cc1	x	-2	-3	x	x
COC(=O)c1ccc2nc(Nc3nc4ccc(F)cc4s3)sc2c1	x	-3	2	57*	-2
N/C(=N\OC(=O)COc1ccccc1Cl)c1ccc(Cl)cc1	x	6	15	x	x
COc1ccc2c3c([nH]c2c1)[C@@H](CO)N(S(C)(=O)=O)CC31CCN(Cc2cccc(F)c2)CC1	-13	-9	x	x	27*
C[C@H](CO)N1C[C@H](C)[C@H](CN(C)C(=O)C2CC2)OCc2ccccc2-c2c(n(C)c3ccccc23)C1=O	-1	2	x	60*[16.7 µM]	-3
CCN1CCN(S(=O)(=O)c2ccc(Cl)c(C(=O)N(CC)CC(=O)Nc3ccc(OC)cc3)c2)CC1	-10	x	-3	-29	-1
COc1ccc(CCNC(=O)CN2c3cccc4cccc(c34)S2(=O)=O)cc1OC	98*	x	8	-6	1
O=S(=O)(N1CCOCC1)n1c(Cc2ccccc2)nc2ccccc21	49*	-6	-7	x	x
CCOc1cc2c3c(c1)C(C)CC(C)(C)N3C(=O)C2=O (stereo not given)	-16	-2	1	104*	x
CC(=O)Nc1ccc(Nc2nc(-c3c(C)nc4ccccn34)cs2)cc1	49*	6	2	-198	0
C=CCN(CC=C)C(=O)C1CCN(S(=O)(=O)c2ccc(-n3cnnn3)cc2)CC1	-7	x	-1	10	-1
CCCN1[C@@H]2c3ccc(/C=C/c4ccccc4)c(=O)n3C[C@@H]2[C@@H](CO)[C@@H]1C(=O)N(C)C	0	x	x	x	-1
Cc1ccc(-c2cc(C(=O)NCc3cnn(C)c3)c3cc(Br)ccc3n2)cc1	335*	-1	1	x	x
COc1ccc(S(=O)(=O)N(C)C[C@@H]2OCCCC[C@H](C)Oc3ccc(NC(=O)CCC(F)(F)F)cc3C(=O)N([C@@H](C)CO)C[C@H]2C)cc1	-15	1	x	-16[16.7 µM]	-1
CC(NC(=O)C12CC3CC(C)(CC(C)(C3)C1)C2)c1ccncc1 (stereo not given)	-1	0	-3	65*	-7
O=C(C[C@H]1C=C[C@@H](NC(=O)c2cccc(F)c2)[C@@H](CO)O1)NCc1ccc(Oc2ccccc2)cc1	-14	5	x	80*[16.7 µM]	-6
SMILES	INS-1E GSIS act	PGC1a acetyl inh	NSD2 inh	Env fusion inh	AF4-AF9 inh
CC(C)CCn1c(S(=O)(=O)O)nc2ccccc21	x	-8	0	x	x
CCN(CC)CC(O)Cn1c(-c2ccccc2Cl)nc2ccccc21 (stereo not given)	-6	5	6	-9	-3
Cc1ccc(C(=O)CC(=O)c2cccc(F)c2)c(O)c1	x	2	0	61*	x
O=C(Nc1ccccc1)/C(=C\c1ccncc1)NC(=O)c1ccccc1	12	0	x	-45	x
O=[N+]([O-])c1cccc(Oc2ncccc2[N+](=O)[O-])c1	78*	-10	3	x	3
O=C(C[C@H]1C[C@@H]2c3cc(NS(=O)(=O)c4ccc(F)cc4)ccc3O[C@@H]2[C@H](CO)O1)N1CCc2ccccc2C1	-24	-1	x	23[16.7 µM]	0
CCOc1cc(N2CCOCC2)c(OCC)cc1NC(=O)CN1CCC(Cc2ccccc2)CC1	-9	x	8	-4	29*
C[C@H](CO)N1C[C@H](C)[C@H](CN(C)S(=O)(=O)c2cccs2)Oc2ccc(NC(=O)Nc3ccc4c(c3)OCO4)cc2CC1=O	-43	-18	x	99*	8
CN(c1ccccc1)S(=O)(=O)c1ccc(Cl)c(C(=O)Nc2nc3ccccc3[nH]2)c1	-32	1	3	72*	x
Cc1[nH]c(=O)[nH]c(=O)c1S(=O)(=O)NCC12CC3CC(CC(C3)C1)C2	x	x	1	-25	x
CC(C)CCN(N=O)[C@@H](Cc1ccccc1)CN(N=O)[C@@H](Cc1ccccc1)CN(C)N=O	-32	x	x	93*	5
Cc1ccc2c(c1)N(C(=O)CCC(=O)N1CCN(c3cccc(C)c3C)CC1)CCO2	-41	x	x	36	0
CCOC(=O)C1=C(C)N=C2c3ccccc3C(=O)C2C1c1ccc(Cl)cc1 (stereo not given)	x	x	-3	84*	x
Cc1ccc(S(=O)(=O)Nc2ccc3c(c2)C(=O)N([C@H](C)CO)C[C@@H](C)[C@@H](CN(C)Cc2ccc(-c4ccccc4)cc2)O3)cc1	4	-17	x	60*[16.7 µM]	1
CCN(CC)c1ccc(/C=N/N2C(C)CCCC2C)c(O)c1 (stereo not given)	4	x	4	73*	18
COc1ccc2nc(NC(=O)CCN3C(=O)c4ccccc4C3=O)sc2c1	9	6	0	-32	x
CN1C(=O)C2(c3ccccc31)N(C)CC(c1ccccc1)C21SC(=S)N(Cc2ccco2)C1=O (stereo not given)	-22	-6	1	80*	x
CC(C)Oc1ccc(C(=O)Nc2nc3ccccc3[nH]2)cc1	-4	x	-2	57*	-7
Cc1ccc2c(Cl)c(C)c(N3CCCCC3)nc2n1	53*	x	-5	-33	x
c1ccc(CCN2CCN=C2Nc2ccccc2)cc1	42*	12	x	-6	-8
C=CCOc1ccc(/C=C/C(=O)OCC(=O)NCC2CCCCC2)cc1	6	x	0	-230	-1
COC(=O)C1=C(C)N(Cc2ccccc2)C(=S)NC1c1ccc(Br)cc1 (stereo not given)	-14	x	39	13	x
Cc1ccc(S(=O)(=O)Nc2ccccc2C(=O)Nc2nc(-c3ccc(F)cc3)cs2)cc1	-11	6	38	56*	4
Cc1cc(C(=O)COC(=O)CC(NC(N)=O)c2ccc(Cl)cc2)c(C)n1C (stereo not given)	-7	-2	6	x	6
COC(=O)CCC1(C(N)=O)CCC(=O)c2ccccc21 (stereo not given)	18	x	2	2	-11
Cc1ccc2nc(C)c3c(c2c1)OC(C(C)(Cl)Br)C3 (stereo not given)	-9	-12	25	34	-4
COc1cccc(/C=C/C(=O)NNC(=O)CCN2CCN(Cc3ccccc3)CC2)c1	18	-19	7	9	-5
O=C(Cn1ncc2c1-c1ccccc1OC2)N1CCN(Cc2ccccc2)CC1	10	x	0	20	-5
CN(Cc1cccc(C(F)(F)F)c1)C(=O)C1CCC(=O)N(CC2CCCCC2)C1 (stereo not given)	-28	x	x	15	3
Cc1nn(CC(=O)NCCC2=CCCCC2)c(C)c1S(=O)(=O)N(C)C	-10	6	-1	6	-2

Assay outcomes (PubChem BioAssay)
